What all share (assay): DAPPL (digital affinity profiling via proximity ligation, sequencing); 10 mM Tris-HCl pH 7.5, 50 mM NaCl, 1 mM DTT, 4% glycerol, room temperature, 30 min; GST-TFs on glutathione beads, 16-mer random dsDNA library, 0.1% formaldehyde crosslink after washing; high values mean tight binding
Test [1] deals with T1, FEV (Homo sapiens, UniProt Q99581 1-238).
T1 sequence: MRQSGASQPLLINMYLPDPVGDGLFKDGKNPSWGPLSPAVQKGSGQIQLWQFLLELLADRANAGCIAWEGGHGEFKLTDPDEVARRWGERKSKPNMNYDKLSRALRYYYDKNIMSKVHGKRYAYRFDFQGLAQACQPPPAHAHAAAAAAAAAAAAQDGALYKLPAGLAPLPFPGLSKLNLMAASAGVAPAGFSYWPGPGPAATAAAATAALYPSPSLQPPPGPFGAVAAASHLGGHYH
The settings on record: protein: recombinant; tags: N-terminal GST; dsDNA, one strand shown. A digest of the protocol: (§1)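 Binding signal is defined as a hexamer's read frequency for one factor over its frequency for the tag-only sample. To obtain reads, GST-fused human transcription factors were expressed in yeast, captured on glutathione beads, barcoded with DNA and pooled with that sample. Pools met 200 nmole of a 16-mer random double-stranded DNA library in Tris/NaCl/DTT/glycerol buffer for 30 min at room temperature before washing, 0.1% formaldehyde crosslinking, proximity ligation (BsaI/T4 ligase, 1 h, 37 °C), PCR and Illumina NextSeq500 sequencing.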

Test [2] concerns the target ETV5 (Homo sapiens, UniProt P41161 1-510). As to conditions: protein: recombinant; tags: N-terminal GST; dsDNA, one strand shown. The procedure, abridged:
as §1

Test [3] addresses HSF1 (Homo sapiens, UniProt Q00613 1-529). As to conditions: protein: recombinant; tags: N-terminal GST; chain copies: 3; dsDNA, one strand shown. A digest of the protocol: as §1
Test [4] concerns the target T2, SPIC (Homo sapiens, UniProt Q8N5J4 1-248).
T2 sequence: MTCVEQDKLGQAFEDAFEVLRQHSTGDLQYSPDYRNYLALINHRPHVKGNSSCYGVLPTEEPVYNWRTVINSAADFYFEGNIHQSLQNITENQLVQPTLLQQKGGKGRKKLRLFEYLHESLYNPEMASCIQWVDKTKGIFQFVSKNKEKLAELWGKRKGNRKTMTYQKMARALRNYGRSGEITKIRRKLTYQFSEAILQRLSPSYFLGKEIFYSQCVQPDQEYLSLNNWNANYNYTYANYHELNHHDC
As to conditions: protein: recombinant; tags: N-terminal GST; dsDNA, one strand shown. A digest of the protocol:
as §1

The target of test [5] is ELF4 (Homo sapiens, UniProt Q99607 1-663). The settings on record: protein: recombinant; tags: N-terminal GST; dsDNA, one strand shown. A digest of the protocol:
as §1

For test [6], the target named is T3, ELK4 (Homo sapiens, UniProt P28324-2 1-405).
T3 sequence: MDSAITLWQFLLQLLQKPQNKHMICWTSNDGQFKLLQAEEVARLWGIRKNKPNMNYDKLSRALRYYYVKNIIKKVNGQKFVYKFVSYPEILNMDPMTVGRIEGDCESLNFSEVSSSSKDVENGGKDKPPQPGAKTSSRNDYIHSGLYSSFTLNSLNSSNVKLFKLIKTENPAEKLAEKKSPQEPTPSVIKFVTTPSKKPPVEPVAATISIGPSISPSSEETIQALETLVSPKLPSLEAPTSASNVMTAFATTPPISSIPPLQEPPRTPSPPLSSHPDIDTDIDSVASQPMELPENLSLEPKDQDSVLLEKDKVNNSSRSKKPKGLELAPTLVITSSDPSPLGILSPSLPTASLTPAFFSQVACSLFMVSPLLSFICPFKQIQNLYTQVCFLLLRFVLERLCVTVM
The settings on record: protein: recombinant; tags: N-terminal GST; dsDNA, one strand shown. The procedure, abridged: as §1

The target of test [7] is T4, ETV2 (Homo sapiens, UniProt O00321 1-342).
T4 sequence: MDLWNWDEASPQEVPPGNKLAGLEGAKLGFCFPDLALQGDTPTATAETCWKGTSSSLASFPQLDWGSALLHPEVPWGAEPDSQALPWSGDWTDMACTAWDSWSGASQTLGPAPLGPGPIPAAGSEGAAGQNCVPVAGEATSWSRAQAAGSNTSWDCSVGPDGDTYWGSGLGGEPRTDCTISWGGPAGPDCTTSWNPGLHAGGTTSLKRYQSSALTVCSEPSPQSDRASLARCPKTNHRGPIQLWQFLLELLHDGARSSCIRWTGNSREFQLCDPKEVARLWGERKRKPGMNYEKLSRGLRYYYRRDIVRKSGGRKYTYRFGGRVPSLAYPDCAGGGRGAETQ
The settings on record: protein: recombinant; tags: N-terminal GST; dsDNA, one strand shown. The procedure, abridged:
as §1

The target of test [8] is T5, ELF3 (Homo sapiens, UniProt P78545 1-371).
T5 sequence: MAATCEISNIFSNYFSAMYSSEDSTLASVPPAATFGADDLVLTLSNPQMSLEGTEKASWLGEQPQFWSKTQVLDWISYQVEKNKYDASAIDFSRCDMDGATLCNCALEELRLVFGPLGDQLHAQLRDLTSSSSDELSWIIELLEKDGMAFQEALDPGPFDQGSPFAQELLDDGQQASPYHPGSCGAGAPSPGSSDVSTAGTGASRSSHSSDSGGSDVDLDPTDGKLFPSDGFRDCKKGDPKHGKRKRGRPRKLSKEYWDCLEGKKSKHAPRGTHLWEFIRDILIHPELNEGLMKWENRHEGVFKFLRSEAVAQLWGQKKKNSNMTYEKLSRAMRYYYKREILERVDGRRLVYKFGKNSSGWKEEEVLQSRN
As to conditions: protein: recombinant; tags: N-terminal GST; dsDNA, one strand shown. A digest of the protocol: as §1

Test [9] concerns the target CRX (Homo sapiens, UniProt O43186 1-299). The settings on record: protein: recombinant; tags: N-terminal GST; dsDNA, one strand shown. The procedure, abridged:
as §1

For test [10], the target named is ETV1 (Homo sapiens, UniProt P50549 1-477). The settings on record: protein: recombinant; tags: N-terminal GST; dsDNA, one strand shown. A digest of the protocol:
as §1

Test [11] addresses T6, ERF (Homo sapiens, UniProt P50548 1-548).
T6 sequence: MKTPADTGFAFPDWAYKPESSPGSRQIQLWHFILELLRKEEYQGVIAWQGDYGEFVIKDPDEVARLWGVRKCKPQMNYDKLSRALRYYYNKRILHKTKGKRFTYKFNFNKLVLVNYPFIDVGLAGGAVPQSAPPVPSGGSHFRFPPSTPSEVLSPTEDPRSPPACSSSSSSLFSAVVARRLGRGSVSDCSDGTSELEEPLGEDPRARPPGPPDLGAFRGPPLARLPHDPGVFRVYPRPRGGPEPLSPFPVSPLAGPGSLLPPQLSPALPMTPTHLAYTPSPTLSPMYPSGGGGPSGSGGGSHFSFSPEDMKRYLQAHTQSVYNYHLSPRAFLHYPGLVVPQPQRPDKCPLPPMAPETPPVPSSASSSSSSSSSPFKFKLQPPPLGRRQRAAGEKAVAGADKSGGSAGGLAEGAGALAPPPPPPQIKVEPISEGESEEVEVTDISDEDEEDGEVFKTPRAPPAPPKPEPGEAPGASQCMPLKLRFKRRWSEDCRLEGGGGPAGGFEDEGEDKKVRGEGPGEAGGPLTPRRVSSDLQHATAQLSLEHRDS
As to conditions: protein: recombinant; tags: N-terminal GST; dsDNA, one strand shown. The procedure, abridged: as §1

Test [12] concerns the target T7, ETV3L (Homo sapiens, UniProt Q6ZN32 1-361).
T7 sequence: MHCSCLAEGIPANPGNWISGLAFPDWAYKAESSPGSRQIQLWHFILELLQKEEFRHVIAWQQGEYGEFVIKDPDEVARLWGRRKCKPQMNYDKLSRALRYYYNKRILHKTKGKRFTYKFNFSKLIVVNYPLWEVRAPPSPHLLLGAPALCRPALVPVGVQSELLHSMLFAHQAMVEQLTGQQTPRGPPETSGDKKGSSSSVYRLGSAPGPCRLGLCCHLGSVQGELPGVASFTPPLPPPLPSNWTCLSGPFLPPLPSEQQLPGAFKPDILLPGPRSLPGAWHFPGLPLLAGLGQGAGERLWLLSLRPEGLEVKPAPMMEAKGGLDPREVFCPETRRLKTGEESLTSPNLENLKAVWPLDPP
As to conditions: protein: recombinant; tags: N-terminal GST; dsDNA, one strand shown. The procedure, abridged: as §1

Test [13] addresses T8, ETS2 (Homo sapiens, UniProt P15036 1-469).
T8 sequence: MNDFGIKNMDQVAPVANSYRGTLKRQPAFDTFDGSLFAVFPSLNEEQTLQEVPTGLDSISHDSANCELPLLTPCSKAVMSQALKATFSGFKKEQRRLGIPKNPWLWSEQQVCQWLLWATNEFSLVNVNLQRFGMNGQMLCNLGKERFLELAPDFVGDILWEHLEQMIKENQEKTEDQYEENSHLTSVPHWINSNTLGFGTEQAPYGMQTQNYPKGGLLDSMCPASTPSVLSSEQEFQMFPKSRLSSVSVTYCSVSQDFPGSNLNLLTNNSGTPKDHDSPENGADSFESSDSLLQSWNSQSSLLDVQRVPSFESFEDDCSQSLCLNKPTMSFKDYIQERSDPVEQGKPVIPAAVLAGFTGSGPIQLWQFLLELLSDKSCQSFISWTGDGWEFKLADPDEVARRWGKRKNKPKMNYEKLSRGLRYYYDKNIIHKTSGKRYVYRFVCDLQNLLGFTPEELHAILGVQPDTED
The settings on record: protein: recombinant; tags: N-terminal GST; dsDNA, one strand shown. The procedure, abridged:
as §1

In test [14] the target is T9, SPDEF (Homo sapiens, UniProt O95238 1-335).
T9 sequence: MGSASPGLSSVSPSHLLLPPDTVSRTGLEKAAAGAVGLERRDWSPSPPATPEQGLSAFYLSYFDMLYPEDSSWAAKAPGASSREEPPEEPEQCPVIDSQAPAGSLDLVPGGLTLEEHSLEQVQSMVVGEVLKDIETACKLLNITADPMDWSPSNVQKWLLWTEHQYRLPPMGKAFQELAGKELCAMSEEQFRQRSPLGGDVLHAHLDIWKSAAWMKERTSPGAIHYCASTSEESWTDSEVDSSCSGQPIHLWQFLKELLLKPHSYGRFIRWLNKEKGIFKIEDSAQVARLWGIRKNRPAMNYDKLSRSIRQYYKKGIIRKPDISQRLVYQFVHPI
As to conditions: protein: recombinant; tags: N-terminal GST; dsDNA, one strand shown. The procedure, abridged:
as §1

The target of test [15] is T10, ETV7 (Homo sapiens, UniProt Q9Y603 1-341).
T10 sequence: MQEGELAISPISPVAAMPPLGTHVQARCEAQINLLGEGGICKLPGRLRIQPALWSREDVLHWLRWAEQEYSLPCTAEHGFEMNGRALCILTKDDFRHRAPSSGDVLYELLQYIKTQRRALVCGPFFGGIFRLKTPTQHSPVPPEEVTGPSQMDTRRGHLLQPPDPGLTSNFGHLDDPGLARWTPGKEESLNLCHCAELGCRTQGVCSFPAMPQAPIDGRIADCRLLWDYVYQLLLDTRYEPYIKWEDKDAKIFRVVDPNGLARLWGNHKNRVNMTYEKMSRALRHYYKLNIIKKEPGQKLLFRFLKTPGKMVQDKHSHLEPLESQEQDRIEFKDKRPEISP
The settings on record: protein: recombinant; tags: N-terminal GST; dsDNA, one strand shown. A digest of the protocol: as §1

In test [16] the target is T11, ELF5 (Homo sapiens, UniProt Q9UKW6-2 1-255).
T11 sequence: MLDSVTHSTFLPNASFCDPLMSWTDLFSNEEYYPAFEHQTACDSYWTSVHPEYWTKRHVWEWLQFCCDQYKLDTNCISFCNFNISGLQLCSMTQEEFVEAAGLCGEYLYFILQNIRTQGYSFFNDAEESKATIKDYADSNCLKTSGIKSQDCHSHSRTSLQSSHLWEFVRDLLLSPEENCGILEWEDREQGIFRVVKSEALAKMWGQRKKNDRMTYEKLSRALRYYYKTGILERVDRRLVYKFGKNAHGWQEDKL
As to conditions: protein: recombinant; tags: N-terminal GST; dsDNA, one strand shown. The procedure, abridged:
as §1

The target of test [17] is T12, ETV3 (Homo sapiens, UniProt P41162-2 1-143).
T12 sequence: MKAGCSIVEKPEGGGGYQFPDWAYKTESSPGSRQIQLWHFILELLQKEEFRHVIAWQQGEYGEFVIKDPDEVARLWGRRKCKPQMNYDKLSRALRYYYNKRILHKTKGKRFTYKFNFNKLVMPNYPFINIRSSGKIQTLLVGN
As to conditions: protein: recombinant; tags: N-terminal GST; dsDNA, one strand shown. The procedure, abridged: as §1

In test [18] the target is ETV6 (Homo sapiens, UniProt P41212 1-452). The settings on record: protein: recombinant; tags: N-terminal GST; dsDNA, one strand shown. A digest of the protocol: as §1

Among the data in PMC7862700, “An all-to-all approach to the identification of sequence-specific readers for epigenetic DNA modifications on cytosine” are binding signal values, retold here.

Sequence of ETV1 (P50549 whole entry): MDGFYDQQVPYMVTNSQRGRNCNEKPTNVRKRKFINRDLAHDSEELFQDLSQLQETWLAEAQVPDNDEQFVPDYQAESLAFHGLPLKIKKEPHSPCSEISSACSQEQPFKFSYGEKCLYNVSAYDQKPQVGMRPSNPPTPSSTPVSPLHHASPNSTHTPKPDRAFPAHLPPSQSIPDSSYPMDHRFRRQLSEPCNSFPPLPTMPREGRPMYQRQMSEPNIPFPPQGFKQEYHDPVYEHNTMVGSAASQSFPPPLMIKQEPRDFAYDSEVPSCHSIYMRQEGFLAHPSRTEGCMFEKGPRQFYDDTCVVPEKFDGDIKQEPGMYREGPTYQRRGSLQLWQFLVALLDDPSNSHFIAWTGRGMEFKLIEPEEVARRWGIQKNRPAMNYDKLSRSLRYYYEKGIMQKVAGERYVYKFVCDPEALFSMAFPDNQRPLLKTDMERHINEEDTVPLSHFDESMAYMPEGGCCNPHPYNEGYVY
Sequence of CRX (O43186 whole entry): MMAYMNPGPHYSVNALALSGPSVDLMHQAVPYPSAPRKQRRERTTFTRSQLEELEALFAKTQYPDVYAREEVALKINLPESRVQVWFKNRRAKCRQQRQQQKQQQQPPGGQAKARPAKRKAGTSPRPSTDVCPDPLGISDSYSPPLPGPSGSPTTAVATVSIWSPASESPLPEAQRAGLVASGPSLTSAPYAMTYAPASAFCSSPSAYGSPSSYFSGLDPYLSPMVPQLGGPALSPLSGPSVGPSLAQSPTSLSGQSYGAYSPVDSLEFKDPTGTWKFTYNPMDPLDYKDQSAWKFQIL
Sequence of ETV5 (P41161 whole entry): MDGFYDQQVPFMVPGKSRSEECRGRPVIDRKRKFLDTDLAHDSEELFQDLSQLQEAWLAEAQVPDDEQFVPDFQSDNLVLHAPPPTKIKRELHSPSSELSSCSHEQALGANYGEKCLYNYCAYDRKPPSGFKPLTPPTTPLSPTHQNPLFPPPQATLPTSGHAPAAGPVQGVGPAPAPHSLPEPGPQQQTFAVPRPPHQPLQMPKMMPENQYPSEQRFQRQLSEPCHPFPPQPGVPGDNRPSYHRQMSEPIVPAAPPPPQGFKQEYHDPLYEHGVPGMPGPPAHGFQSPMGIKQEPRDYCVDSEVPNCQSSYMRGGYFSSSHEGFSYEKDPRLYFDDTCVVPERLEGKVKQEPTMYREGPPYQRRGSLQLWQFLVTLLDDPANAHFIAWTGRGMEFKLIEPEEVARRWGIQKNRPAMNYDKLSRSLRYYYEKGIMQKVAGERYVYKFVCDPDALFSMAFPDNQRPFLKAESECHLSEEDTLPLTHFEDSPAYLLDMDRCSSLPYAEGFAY
Sequence of ELF4 (Q99607 whole entry): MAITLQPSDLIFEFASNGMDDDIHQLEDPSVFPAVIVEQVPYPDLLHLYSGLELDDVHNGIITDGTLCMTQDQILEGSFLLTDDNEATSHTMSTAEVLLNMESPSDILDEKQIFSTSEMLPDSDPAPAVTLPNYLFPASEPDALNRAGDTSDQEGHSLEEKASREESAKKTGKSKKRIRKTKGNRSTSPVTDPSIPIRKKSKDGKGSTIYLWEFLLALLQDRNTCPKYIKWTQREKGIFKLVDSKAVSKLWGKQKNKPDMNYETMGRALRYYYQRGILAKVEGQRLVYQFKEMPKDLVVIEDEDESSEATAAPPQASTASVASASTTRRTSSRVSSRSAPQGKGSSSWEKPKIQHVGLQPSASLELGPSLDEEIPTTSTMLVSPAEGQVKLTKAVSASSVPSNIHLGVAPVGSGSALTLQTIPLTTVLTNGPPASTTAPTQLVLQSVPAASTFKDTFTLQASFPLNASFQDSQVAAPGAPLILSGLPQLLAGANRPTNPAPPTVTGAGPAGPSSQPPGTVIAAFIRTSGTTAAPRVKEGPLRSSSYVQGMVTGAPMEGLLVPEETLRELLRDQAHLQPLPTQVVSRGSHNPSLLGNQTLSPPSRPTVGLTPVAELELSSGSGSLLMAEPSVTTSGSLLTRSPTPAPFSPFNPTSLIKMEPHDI
Sequence of HSF1 (Q00613 whole entry): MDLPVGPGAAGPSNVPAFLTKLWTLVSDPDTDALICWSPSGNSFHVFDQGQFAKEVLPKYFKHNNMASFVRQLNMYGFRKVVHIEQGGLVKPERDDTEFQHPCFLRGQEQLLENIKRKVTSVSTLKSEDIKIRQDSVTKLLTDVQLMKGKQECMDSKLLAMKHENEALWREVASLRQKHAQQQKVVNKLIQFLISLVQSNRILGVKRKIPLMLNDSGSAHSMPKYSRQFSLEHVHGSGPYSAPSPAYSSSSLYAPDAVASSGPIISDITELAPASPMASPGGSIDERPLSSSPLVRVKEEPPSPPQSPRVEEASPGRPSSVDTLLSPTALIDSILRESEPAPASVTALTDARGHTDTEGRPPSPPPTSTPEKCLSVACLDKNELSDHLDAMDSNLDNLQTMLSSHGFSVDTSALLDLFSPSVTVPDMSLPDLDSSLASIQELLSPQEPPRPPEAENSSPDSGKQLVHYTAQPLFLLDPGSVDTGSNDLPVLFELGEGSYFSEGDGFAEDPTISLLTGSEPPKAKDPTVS
Sequence of ETV6 (P41212 whole entry): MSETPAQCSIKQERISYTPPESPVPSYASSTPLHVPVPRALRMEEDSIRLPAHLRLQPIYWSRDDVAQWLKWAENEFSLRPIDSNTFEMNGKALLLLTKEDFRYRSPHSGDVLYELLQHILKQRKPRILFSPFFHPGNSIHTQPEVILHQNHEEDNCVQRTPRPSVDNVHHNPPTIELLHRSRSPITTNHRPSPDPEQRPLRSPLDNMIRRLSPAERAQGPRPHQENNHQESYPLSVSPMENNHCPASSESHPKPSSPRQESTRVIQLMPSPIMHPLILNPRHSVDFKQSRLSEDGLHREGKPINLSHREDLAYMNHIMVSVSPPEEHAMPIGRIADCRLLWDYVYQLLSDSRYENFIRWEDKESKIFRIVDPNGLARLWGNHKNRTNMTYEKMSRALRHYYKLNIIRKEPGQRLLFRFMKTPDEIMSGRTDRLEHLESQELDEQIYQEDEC

In the case of TTCGCT, the binding signal is 1.2 fold enrichment (6-mer frequency, TF over GST control) in test [1]; 1.24 fold enrichment (6-mer frequency, TF over GST control) in [2]; 1.29 fold enrichment (6-mer frequency, TF over GST control) in [3]; 1.08 fold enrichment (6-mer frequency, TF over GST control) in test [4]; 1.36 fold enrichment (6-mer frequency, TF over GST control) in [5]; 1.29 fold enrichment (6-mer frequency, TF over GST control) in test [6]. Also, the binding signal is 1.49 fold enrichment (6-mer frequency, TF over GST control) in test [7]; 1.26 fold enrichment (6-mer frequency, TF over GST control) in test [8]; 1.13 fold enrichment (6-mer frequency, TF over GST control) in test [9]; 1.27 fold enrichment (6-mer frequency, TF over GST control) in [10]; 1.4 fold enrichment (6-mer frequency, TF over GST control) in [11]; 1.24 fold enrichment (6-mer frequency, TF over GST control) in test [12]. Besides, the binding signal in [13] is 1.3 fold enrichment (6-mer frequency, TF over GST control); in [14] it was 1.2 fold enrichment (6-mer frequency, TF over GST control); in [15], 1.34 fold enrichment (6-mer frequency, TF over GST control); in [16], 1.23 fold enrichment (6-mer frequency, TF over GST control); in [17], 1.23 fold enrichment (6-mer frequency, TF over GST control); in test [18], 1.23 fold enrichment (6-mer frequency, TF over GST control).
